Bioassay records (PubChem BioAssay)
Not all results are given here.
aSyn 5UTR act – Activators via SNCA 5'UTR binding, MLPCN; AID 1814, 2009; activity score, % (tested at 7.5 µM), hits read low; actives 7.1% (n = 300,000); alpha-synuclein 5'UTR reporter, activators screen; in the data active means activity score below about -60%
An asterisk follows results filed as active.

SMILES | aSyn 5UTR act
CC(=O)Oc1c(-c2ccc(Br)o2)oc2ccccc2c1=O | -66*
CC(C)Nc1nnc(SCC(=O)Nc2ccc3c(c2)C(=O)c2ccccc2C3=O)s1 | -184*
CCOc1ccc(NC(=O)Nc2cccc(C(=O)O)c2)cc1 | 108
COc1cc(NC(=O)C/C(C)=N/NC(=O)c2cccs2)c(OC)cc1Cl | -153*
N#C/C(=C\c1cn(-c2ccccc2)nc1-c1cc2ccccc2o1)c1nc2ccccc2[nH]1 | -106*
COc1nc(NCc2ccco2)nc(NC2CCCCC2)n1 | -94*
C/C(=N\NC(=O)c1ccco1)c1ccc(NC(=O)c2ccccc2)cc1 | -126*
Fc1ccccc1-c1nc2ccccc2[nH]1 | -128*
Cc1ccc(C(=O)Nc2ccc(SC(F)F)cc2)s1 | -161*
COCCOCCn1c(/C=C/c2ccccc2)nc2ccccc21 | -97*
Cc1ccnc(Nc2nc(-c3ccc(O)cc3O)cs2)c1 | -136*
COc1cccc(C2=CC(c3ccc(OC)c(OC)c3OC)n3nnnc3N2)c1 (stereo unspecified) | -67*
COc1ccc(C(NC(=O)c2cccnc2)c2cc(Cl)c3cccnc3c2O)cc1OC (stereo unspecified) | 76
C=CCc1cccc2cc(C(=O)Nc3ccc(F)cc3)c(=O)oc12 | -128*
Cc1ccsc1/C=N/Nc1nc2ccccc2s1 | -148*
Cc1ccc(C(=O)/C=C/Nc2ccccn2)cc1 | 75
O=C(NCC1CCCO1)c1sc2cc(Cl)ccc2c1Cl (stereo unspecified) | -124*
COc1cccc(/C=N/NC(=O)c2cc3cc([N+](=O)[O-])ccc3s2)c1O | 107
COc1cc(OC)c(C(=O)O/N=C(\N)c2cccc(C)c2)cc1OC | -67*
COc1cc(/C=N/n2cnnc2)ccc1OCCSc1ccc(C)cc1 | -78*
CCOC(=O)c1sc(NC(=S)NC(=O)C23CC4CC(CC(C4)C2)C3)cc1C | -104*
N#CC1=C(N)Oc2cc(N)ccc2C1c1cccc(F)c1 (stereo unspecified) | -137*
COc1ccccc1C(=O)n1nc(-c2ccccc2)nc1NCc1ccco1 | -88*
COc1c(C)cccc1C(=O)Nc1ccc(N2CCOCC2)c(Cl)c1 | -173*
CCOC(=O)Nc1sc2c(c1C#N)CCCC2 | -123*
SMILES | aSyn 5UTR act
CC(C)(C)C(=O)Nc1nc2cc3c(cc2s1)OCO3 | -144*
COc1ccc(-c2csc(Nc3cc(C)ccn3)n2)cc1OC | -236*
N#Cc1ccc(CO/N=C/c2ccccc2)cc1 | -95*
O=C(NCc1ccco1)c1cc(-c2ccccc2)on1 | -161*
O=C(Nc1ccc(Cl)c(Cl)c1)Nc1ccc(N2CCCC2)c(S(=O)(=O)Nc2ccccc2Cl)c1 | 95
CCNc1nc(N)c(C(=O)c2ccc(Cl)s2)s1 | -188*
COc1ccc(-c2nnc(-c3ccc(F)cc3)o2)cc1 | -152*
Cc1cc(-c2onc3ccc(Cl)cc23)ccc1O | -91*
C(=N\Nc1ncnc2nc[nH]c12)/c1cccs1 | -69*
CCOc1ccccc1N/C=C(\C#N)c1nc2ccccc2n1C | -76*
COc1ccc2nc(C)cc(N/N=C/c3cccc(OC)c3O)c2c1 | 100
O=C(OCc1nnc(-c2ccc(Cl)cc2)o1)C12CC3CC(CC(O)(C3)C1)C2 | -205*
CCOC(=O)Nc1nnc(-c2ccc(OC)cc2)s1 | -65*
Cc1ccc(NC(=O)CSc2n[nH]c(-c3ccccn3)n2)cc1 | 59
CCCCNC(=S)N/N=C/c1cccc(OCC)c1O | -73*
c1ccc(-c2csc(NC3CCCCC3)n2)cc1 | -92*
COc1c(C)cccc1C(=O)Nc1ccc(CN2CCOCC2)cc1 | -109*
CCC(=O)NC(c1ccco1)c1cc(Cl)c2cccnc2c1O (stereo unspecified) | 100
Cc1cc2oc(C(=O)Nc3nonc3C)c(C)c2cc1Cl | -88*
COc1ccc(C(=O)COc2ccccc2N2C(=O)C3C4C=CC(C4)C3C2=O)cc1 (stereo unspecified) | -82*
COc1ccc(-c2nnc(SCc3nc4ccccc4c(=O)[nH]3)o2)cc1 | -70*
Cc1ccc(/C=C/C(=O)Nc2cccc3cccnc23)o1 | -132*
Cc1ccc2nc(NC(=O)C3CCCN(S(=O)(=O)c4cnc[nH]4)C3)sc2c1 (stereo unspecified) | -128*
O=C(Nc1ccc(-c2nc3cccnc3s2)cc1)c1ccc(Cl)nc1 | -151*
O=C(CC(=O)c1ccccc1)Nc1ccc2c(c1)OCCO2 | -119*
SMILES | aSyn 5UTR act
O=C(Nc1ccc(Br)cn1)c1ccc(Br)s1 | -198*
Cc1ccn2cc(CSc3ccccc3N)nc2c1 | -97*
CC(C)c1nnc(NC(=O)c2cccs2)s1 | -102*
COc1cc(/C=N/N=C(\N)c2nonc2N)ccc1O | -78*
CSc1ccc(CNc2ccc(C)c(C)c2)cc1 | -139*
CCCSc1nsc(NC(=O)CC)n1 | -135*
Cc1ccc(-c2nnc(Cc3ccc(Cl)cc3)o2)cc1 | -85*
COc1ccc(CNC(=O)NC2CCCCC2)cc1 | -80*
Cc1onc(-c2ccccc2)c1C(=O)O/N=C(\N)c1ccc([N+](=O)[O-])o1 | -136*
COc1ccc(NC(=O)c2ccc3ccccc3n2)cc1S(=O)(=O)N1CCCCC1 | -122*
CCC(=O)Nc1ccc(NC(=O)c2cc3ccccc3o2)c(OC)c1 | -134*
N/C(=N\OC(=O)CSc1ccccc1)c1ccccn1 | -88*
CCOC(=O)COc1ccccc1C1Nc2ccccc2C(=O)N1c1cccc(Cl)c1 (stereo unspecified) | -107*
COc1ccc(-c2cccc(C(=O)Nc3cccc(C(=O)O)c3)c2)cc1 | -149*
Cc1cccc(C)c1N1CCN(C(=O)Nc2ccc3c(c2)OCCO3)CC1 | -74*
CCSc1ccc(NC(=O)c2cccnc2)cc1 | -66*
COc1ccc(C(=O)Nn2c(SCC(=O)NCc3ccco3)nc3ccccc3c2=O)cc1 | 81
O=C(NCC1CCCO1)c1cc(-c2ccccc2F)no1 (stereo unspecified) | -204*
COc1ccc2nc(N3CCCC(C(=O)NCCc4ccc(OC)c(OC)c4)C3)sc2c1 (stereo unspecified) | -87*
COc1cc([N+](=O)[O-])ccc1NC(=S)Nc1cccc(C(=O)O)c1 | -72*
Cc1ccc(NC(=O)c2ccc(N/N=C/c3cccc(O)c3)c([N+](=O)[O-])c2)cc1 | 42
COc1ccc(C(=O)Nc2scc(-c3ccc(Cl)cc3Cl)c2C(N)=O)cc1 | -237*
O=C1N/C(=C/c2ccsc2)C(=O)N1c1ccccc1 | -96*
Cc1nc(/N=C(\N)Nc2ccccc2)nc2ccccc12 | -133*
Cc1cccc(NC(=O)c2cnn3ccccc23)c1C | -85*
SMILES | aSyn 5UTR act
CCOc1ccc(/C=N/N2C(C)CCCC2C)cc1 (stereo unspecified) | -77*
Cc1csc(NC(=O)c2oc3ccccc3c2C)n1 | -68*
COc1cc2c(cc1OC)CN(c1ccc3ccccc3n1)CC2 | -189*
Cc1ccc(C(=O)Nc2ccc(N3CCN(C)CC3)nc2)cc1 | -63*
CC1=Nn2c(nc3sc4c(c3c2=O)CCCC4)SC1 | -142*
Cc1[nH]n(-c2cccc(Cl)c2)c(=O)c1C=NCc1ccco1 | -134*
O=c1oc2cc(O)ccc2cc1-c1ccccc1 | -147*
COC(=O)c1sc(NC(=S)NC(=O)c2cccc(C)c2)nc1C | -144*
O=C(/C=C/c1ccc(OC2CSC2)cc1)c1ccccc1 | -153*
CC(=O)N1CCN(c2ccc(NC(=O)c3ccco3)cc2)CC1 | -83*
CC(=O)CN1Cc2ccccc2/C1=N\C(=O)Nc1ccccc1 | -73*
CC(=O)N(C)c1ccc(NC(=O)/C=C/c2ccccc2Cl)cc1 | -85*
